Over roughly 35,000 sequences, “fluorescence intensity (a.u.)” has its median near 10,000; the highest 2% begin near 52,000. The sample holds the highest values, similar sequences and a random draw of the others, so the mix is not that of the screen.

Here are results for 47 sequences from PMC7819943, “Rice protein-binding microarrays: a tool to detect cis-acting elements near promoter regions in rice”.

The target in this test is T1, OsWOX13 (Oryza sativa, UniProt Q5QMM3 1-267).
T1 sequence: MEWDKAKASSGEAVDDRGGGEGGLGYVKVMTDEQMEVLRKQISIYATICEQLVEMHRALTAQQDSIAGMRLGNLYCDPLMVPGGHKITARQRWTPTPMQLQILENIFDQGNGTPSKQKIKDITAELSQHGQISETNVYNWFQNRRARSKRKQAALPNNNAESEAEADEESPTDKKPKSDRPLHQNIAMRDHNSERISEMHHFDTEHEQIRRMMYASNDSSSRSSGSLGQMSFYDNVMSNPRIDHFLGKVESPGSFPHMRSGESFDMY
Put plainly: protein-binding microarray (RPBM); PBS, 2% BSA, 51.3 ng/ul salmon testes DNA, 50 uM zinc acetate, 200 nM TF, 25 C, 1 h; high values mean tight binding. As to conditions: protein: recombinant; tags: N-terminal polyhistidine and DsRed monomer fusion (pET32a); label: CyDye5-dUTP incorporated in the synthesized complementary strand; 3' TTTTT single-stranded linker to array surface; dsDNA, one strand shown. Summed up:
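In PBS with 2% BSA, salmon testes DNA and 50 µM zinc acetate, 200 nM protein was incubated on a custom Agilent array at 25 °C for 1 h and then washed off. The array had been made double-stranded by primer extension with Cy5-dUTP and blocked with 2% BSA. The proteins were transcription factors fused N-terminally to polyhistidine and DsRed, expressed in E. coli BL21-CodonPlus and purified on Ni–NTA. The binding signal is per-feature fluorescence intensity (arbitrary units) from an Axon 4000B scanner.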
With “ACTAATTTGGTATTATAACTGTTGCTAATTATTCTATAAACGGAGTCACCTAGTGCAG”, the binding signal was 21700 fluorescence intensity (a.u.).
Under “GCAAATTGAATTAATTCGTGTGATATTTGTTCTGCACCGGCGGAGTCACCTAGTGCAG” stands 59500 fluorescence intensity (a.u.); under “AAAATTATATAATTATAATTTATTTTATTGCAACTTGATTCGGAGTCACCTAGTGCAG”, 27000 fluorescence intensity (a.u.).
For “ATCATAATTTGAAATTCAAATTCATACTGTTCAAACAAAGCGGAGTCACCTAGTGCAG” the value was 17600 fluorescence intensity (a.u.).
With “TGTATTTGATTGAAACTGTTCATACTATAAACATGCTGGGCGGAGTCACCTAGTGCAG”, the binding signal is 57900 fluorescence intensity (a.u.).
For “GTTCGTTCGTTCGTTGATTGATTGTGTTGAATTAATTGAGCGGAGTCACCTAGTGCAG” the value was 27600 fluorescence intensity (a.u.).
For “TAGTTAAATTTCCATTTAACTAGGGATAAATTAAATGGCTCGGAGTCACCTAGTGCAG” the value was 20200 fluorescence intensity (a.u.).
Turning to “TGACTTGATTAATTGCTTCTATGTTTGGCACCCAATTAATCGGAGTCACCTAGTGCAG”, the binding signal is 44900 fluorescence intensity (a.u.).
Under “TACAAATTGATTGGCTATAGGTCAAATAGTGGATCCTAGACGGAGTCACCTAGTGCAG” stands 56000 fluorescence intensity (a.u.).
Under “TAGCTAATTTGCACCCACATGCATGTGCTTCGAGTAGTTACGGAGTCACCTAGTGCAG” stands 7070 fluorescence intensity (a.u.).
Under “TTAATTAGGTTTAATAGATTCATCTCGCAGTTTACAGGCACGGAGTCACCTAGTGCAG” stands 18500 fluorescence intensity (a.u.).
For “TGTTTGGATGATTTTATGGATGATCACTTCTCTTTATTTACGGAGTCACCTAGTGCAG”, the binding signal is 3280 fluorescence intensity (a.u.).
For “TAGTACTACTCATCACCAATCAGCTGCCACACATGCATGGCGGAGTCACCTAGTGCAG” the value was 5430 fluorescence intensity (a.u.); for “ATTAATTGGTCGTGTATTAGCAAACGATATATATATCGGTCGGAGTCACCTAGTGCAG”, 50500 fluorescence intensity (a.u.).
For “CTTGATTAGTAGTTGGTTGCTCTTCTTCTTGTTCTTGGTTCGGAGTCACCTAGTGCAG” the value was 64200 fluorescence intensity (a.u.); for “TTATTAATTTGTAATAGGTGTATTTCGGTCTTATTAAACTCGGAGTCACCTAGTGCAG”, 19600 fluorescence intensity (a.u.).
For “CCCTTGATTTACTTGATAATTTGTTATAGGTCCCTATCCCCGGAGTCACCTAGTGCAG” the value was 53400 fluorescence intensity (a.u.); for “TAGTTTGTGATTGATTTGTCGACATCTGGAGGCGTCATGCCGGAGTCACCTAGTGCAG”, 58400 fluorescence intensity (a.u.).
As for “CTAGATTGAGAGCATCTGATTCAATAATTAGACTTTCAATCGGAGTCACCTAGTGCAG”, the binding signal is 45100 fluorescence intensity (a.u.).
Under “TGCCGATTGATCTTTTATCCTTTGGGGCATATGCTCGAGTCGGAGTCACCTAGTGCAG” stands 24400 fluorescence intensity (a.u.); under “TTAATTGGATATATGATGTTGCAAATTTGCCTATTCAGAACGGAGTCACCTAGTGCAG”, 27000 fluorescence intensity (a.u.); under “GTAATTAACAGCAATCAGCAAGTGGCCTAATTGCCAACCTCGGAGTCACCTAGTGCAG”, 56700 fluorescence intensity (a.u.).
Turning to “GATTAATTAGGCTTCATAAATTCGTCTCGCAGTTTACAGGCGGAGTCACCTAGTGCAG”, the binding signal was 30800 fluorescence intensity (a.u.).
Under “ATGGGCCACGGGCCCACGGACCATACGCATAGGATTCAACCGGAGTCACCTAGTGCAG” stands 59500 fluorescence intensity (a.u.); under “GATCGATTTGGTTTTGTTGATTTGATCTGGCCGGACAAGGCGGAGTCACCTAGTGCAG”, 3980 fluorescence intensity (a.u.).
In the case of “ATATAATTAATTAAAATATTAATTATTATTTGTAAAATGGCGGAGTCACCTAGTGCAG”, the binding signal was 65500 fluorescence intensity (a.u.).
For “TTATTTGTGGCTTGAAGATTGACAGCTTTTGTTGATTGCTCGGAGTCACCTAGTGCAG” the value was 9340 fluorescence intensity (a.u.).
Under “CCCAATTGGTGATTAGATAATCCTGTCACTTTCTTCAAGTCGGAGTCACCTAGTGCAG” stands 54100 fluorescence intensity (a.u.); under “ATTAAATAATTTCTTTGATAAAATTGTTTTGCAGGCATATCGGAGTCACCTAGTGCAG”, 22300 fluorescence intensity (a.u.).
Under “GCATGAAGACATCAATTAATTAATTGCATGGTTACATGCACGGAGTCACCTAGTGCAG” stands 37200 fluorescence intensity (a.u.); under “CCATCGTAATTGATCGAAAACTGACAACATGTTAGGGTTGCGGAGTCACCTAGTGCAG”, 12700 fluorescence intensity (a.u.).
As to “CACAATCACGAATTGAAGAAAGTCCTTCATTTCACATCAACGGAGTCACCTAGTGCAG”, the binding signal is 3660 fluorescence intensity (a.u.).
Under “CAAGATAATTACAAGTTTATAAAACAAACTACTACAGGGACGGAGTCACCTAGTGCAG” stands 27200 fluorescence intensity (a.u.); under “ATTAAATTTGAAAATTTATTAAATTGTGCTGATAAGTCAACGGAGTCACCTAGTGCAG”, 14500 fluorescence intensity (a.u.); under “TTTATTGATTGAGAGGAACTATCTACCTCTGTAATGACATCGGAGTCACCTAGTGCAG”, 46600 fluorescence intensity (a.u.).
Take “CCTTCGATTATTGGCACGGATTGTTTATCCAGGTAAGACTCGGAGTCACCTAGTGCAG”: the binding signal is 13300 fluorescence intensity (a.u.).
In the case of “GCTAATCATAGACTAATTAGGCTTAAAAGATTTGTCTCGCCGGAGTCACCTAGTGCAG”, the binding signal is 37200 fluorescence intensity (a.u.).
For “ACTCAATCTTATTAACTTAAATTGAACTTGAACAAGAGAACGGAGTCACCTAGTGCAG” the value was 22000 fluorescence intensity (a.u.); for “ATTTTGTGGTAATCTATACAAATTACTATATCCCCAATTGCGGAGTCACCTAGTGCAG”, 4670 fluorescence intensity (a.u.); for “TGGATTTTAAATTAAGTAAATTGCACCAGCGGTCCTTAAACGGAGTCACCTAGTGCAG”, 6480 fluorescence intensity (a.u.).
For “TGTTAAATTATATCTAAGGAAACCGGTTTTGATTTCCTTCCGGAGTCACCTAGTGCAG” the value was 11100 fluorescence intensity (a.u.); for “GTTTAGCAAATCCAGCACCCATTATACAGACTTTCTATGCCGGAGTCACCTAGTGCAG”, 65500 fluorescence intensity (a.u.).
For “AATCCTAATTATAAGATTTAAGACCTTTCTCTTCACTTCACGGAGTCACCTAGTGCAG” the value was 9800 fluorescence intensity (a.u.); for “TTGGTGATATTGATGGAGCATGTTTTATTTGATAGAATAGCGGAGTCACCTAGTGCAG”, 3390 fluorescence intensity (a.u.); for “ATTCATTAATCTGTACTAATTGATATTGCTAAGCAGCTGCCGGAGTCACCTAGTGCAG”, 34200 fluorescence intensity (a.u.).
Regarding “CTCTCTCTCTGATTAGTTAATTGAATACATTGTAAGGGCCCGGAGTCACCTAGTGCAG”, the binding signal is 41200 fluorescence intensity (a.u.).
For “ATAATAAGTTAAAACCTAATCAATCATACGCTAATGACTTCGGAGTCACCTAGTGCAG” the value was 6780 fluorescence intensity (a.u.).
